# In the library only some 6% were active in any assay of this set; here they are far more common.
# CRE-bla Fsk = alters forskolin-stimulated CRE reporter signaling in CHO cells; CHO CRE-bla reporter (cAMP response element driving beta-lactamase), forskolin EC10, beta-lactamase ratio; Potency, µM (top dose mostly 38.2 µM), for the others: at the highest dose activity change, negative = inhibition, actives largely listed as activators; 2.5% of 71,000 active; AID 662; active = well fitted activation curve with a large enough effect in the signal ratio, with a control signal flat, not every such curve was filed as active; inconclusive = small, poorly fitted or top-dose-only effect, or effect the other way, or a change in a side signal; the % refers to the signal ratio; also: % of control where 0% means no effect
#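 CHO CRE-bla cells, overnight plating in Opti-MEM with 0.5% dialyzed FBS; cpd titration + EC10 NKH 477, 3 h 37 °C; CCF4 2 h RT; ex 405/em 460 vs 530 ratio → %Activity, AC50.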
# HEK293 cAMP cs = counter-screen for TSHR agonists: cAMP increase in parental HEK293 | parental HEK293 CNG cAMP sensor, membrane potential fluorescence | Potency, µM (series often up to 57.1 µM), for the others: at the highest dose activation, hits mostly activators | 2.5% of 73,000 active | AID 938; also: % of control where 0% means no effect; nearly all actives have a fitted effect of over 55% in size
#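 Parental HEK 293 cells stably expressing a cAMP-gated CNG channel were loaded with membrane potential dye containing 100 uM RO 20-1724 for 60 min. Compound added for 30 min; depolarization read as fluorescence intensity at 590 nm.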
# ERK AVP block = inhibitors of vasopressin-stimulated ERK signaling pathway | AID 995 | 0.99% of 72,000 active | Potency, µM (top dose mostly 57.5 µM), for the others: at the highest dose activity, negative = inhibition, most hits filed as inhibitors | HEK293-V1b, vasopressin-stimulated pERK AlphaScreen; also: % is scaled to controls: 0 for no effect and ±100 for the full control effect; nearly all actives have a fitted effect of over 55% in size
#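 Phosphorylated ERK1/2 detected via AlphaScreen bead proximity in lysates of V1b-expressing HEK293 cells given 25 nM vasopressin for 5 min after 30 min compound exposure (37 °C). AC50 from Hill equation; basal DMSO 0%, vasopressin 100%.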
# TSHR agonist = TSH receptor (human) agonism; Potency, µM (highest dose often 57.1 µM), for inactives: top-dose activation, most hits filed as activators; HEK293-CNG-TSHR cells (CNG channel as cAMP sensor), membrane potential dye, cAMP; 0.48% of 73,000 active; active = well fitted activation curve with a large enough effect in the main read-out, with a control signal flat, not every such curve was filed as active; inconclusive = small, poorly fitted or top-dose-only effect, or a change in a side signal; inactive = no such curve, though single readings can be large or run the other way; % of control where 0% means no effect;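 also: the control signal comes from parental cells without the receptor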
#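 HEK 293 cells stably expressing TSHR and a modified CNG channel, with CNG-only parental cells as counterscreen, were preloaded 60 min at room temperature with membrane potential dye containing 100 uM RO 20-1724. Compound exposure was 30 min, and depolarization was read as fluorescence at 590 nm.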
# * = called active by the depositor; ? = inconclusive; · = not tested or not shown; ! = not active in a repeat; [ ] = remark or other dose. Unless noted, calls follow the shape of the dose curve; as a rule, active = well fitted curve in the direction sought with a large enough effect; inconclusive = small, poorly fitted or top-dose-only effect, or another doubt; inactive = no such curve, though single readings can be large; an effect the other way counts as inactive or inconclusive. Potency is read from the fitted curve at half-maximal effect.
SMILES,CRE-bla Fsk,HEK293 cAMP cs,ERK AVP block,TSHR agonist
C=CCn1c(SCc2c(C)noc2C)nc2sc3c(c2c1=O)CCCCC3,2.5µM*,8%,-1%,15%
COC(=O)[C@@]1(Cc2ccc(OC)cc2)[C@H]2c3cc(C(=O)N4CCCC4)n(Cc4cc(C)n(C)n4)c3C[C@H]2CN1C(=O)c1ccccc1,-11%,13µM*,-14%,?
CC(C)(C)COS(=O)OCC(C)(C)C,1%[7.6 µM],21%[11.4 µM],6%[11.5 µM],-7%[11.4 µM]
CO[C@@H]1COC(=O)[C@@H](CCSC)NC(=O)C/C=C\[C@@H](C)COC(=O)[C@H](C)NC(=O)C/C=C\[C@H]1C,·,-3%[11.4 µM],16%[11.5 µM],-6%[11.4 µM]
N#CCc1ccccc1[N+](=O)[O-],-12%,6%,15%,0%
COCCNC(=O)c1cc2c(=O)n3cccc(C)c3nc2n1C,?,1%,·,4%
Cc1ccc(-n2ncc3c(=O)[nH]c(SC(C)C)nc32)cc1,2µM*,1%,·,-2%[11.4 µM]
COCC(=O)N1CCC2(CC1)CN(c1ccccn1)C2,-10%,16µM*,1%,?
COc1cc(NC(=O)c2ccco2)c(OC)cc1NC(=O)c1cc(OC)c(OC)c(OC)c1,4µM*,2%,9%,-23%
Cn1c(=O)c(-c2ccc(F)cc2)nc2cnc(Nc3ccccc3)nc21,0.63µM*,3%,-29%,-3%
COc1cc(C)c(C(C)C)cc1S(=O)(=O)N1CCN(C)CC1,5%,8%,20%,-2%
COc1cccc(-c2nn(C)c3sc(C(=O)NCc4ccc5c(c4)OCO5)cc23)c1,2.5µM*,16%,-14%,18%
CCOc1ccccc1NC(=O)c1cc(Cl)ccc1NC(=O)c1ccco1,3%,25µM*,-3%,?
N#Cc1nc(-c2ccco2)oc1N1CCc2ccccc2C1,20%,25µM*,?,?
C[N+](C)(CCCOc1ccccc1)c1ccccc1,-11%[17.1 µM],19%[25.6 µM],15%[25.7 µM],8%[25.6 µM]
Cc1nc2ccc(Nc3nc4cc(S(=O)(=O)N5CCOCC5)ccc4o3)cc2s1,13µM*,-10%,4%,-4%
C=C(CC(=O)OC)C[C@]1(CC(=O)OC)CC2(CC=C(C)C)C(=O)C(C(=O)c3ccccc3)=C(OC(=O)c3ccc(Br)cc3)C(CC=C(C)C)(C1)C2=O (some centres undefined),·,1%[11.4 µM],27%[11.5 µM],6%[11.4 µM]
Cc1ccc(OCCCCn2ccnc2)c(Cl)c1,13%,12%,?,17%
COCCNc1nc(C)nc2c1nc(-c1ccccc1)n2C1CCN(Cc2ccccc2)C1 (centres undefined),?,?,-9%,?
Cc1ccc(C(=O)CSc2nnc(-c3ccco3)n2Cc2ccccc2)cc1,7%,13µM*,-19%,?
CCOC(=O)c1c(NC(=O)COC)sc(C(C)=O)c1C,13µM*,21%,-26%,10%
CN(C)S(=O)(=O)N1CCN(CC(O)COc2ccc(C(=O)c3ccccc3)cc2)CC1 (centres undefined),-11%,8%,32µM*,12%
COc1cccc(NS(=O)(=O)c2cn(C)c(=O)n(C)c2=O)c1,6%,5%,·,2%
COC(=O)c1[nH]c2c(c1C)C(=O)CC(c1ccccc1)C2 (centres undefined),1.6µM*,9%,-13%,5%
C=CCn1c(=O)c(C(=O)NCCNCC)c(O)c2ccccc21,3%,13µM*,-22%,?
SMILES,CRE-bla Fsk,HEK293 cAMP cs,ERK AVP block,TSHR agonist
Cc1sc2ncnc(SCC#N)c2c1C,?,5%,?,-1%
COC(=O)[C@@]1(Cc2ccc(OC)cc2)[C@H]2c3cc(C(=O)N4CCCC4)n(Cc4ccc(O)c(OC)c4)c3C[C@H]2CN1C(=O)c1ccccc1,?,?,34%,?
CCc1cccc2c3c([nH]c12)[C@](CC)(CC(=O)O)OCC3,6%,?,·,?
Clc1ccc(OCc2nn3c(-c4ccco4)nnc3s2)c(Cl)c1,?,32µM*,-13%,?
CCc1ccc(-c2nnn(CCC(=O)OC)n2)cc1,3%,7.9µM*,16%,?
Cc1occc1C(=O)Nc1nccs1,?,2%,-25%,6%
COc1ccc(-c2coc3cc(OC(C)=O)cc(OC(C)=O)c3c2=O)cc1,·,·,-24%,·
Cc1nc2c(OCc3ccccc3)cccn2c1CC#N,?,-9%,?,-10%
CCn1ncc(Br)c1C(=O)Nc1sc2c(c1C(N)=O)CCC2,2.5µM*,2%,-12%,10%
CC(C)(C)n1nnnc1C(c1cccs1)N(Cc1ccccc1)Cc1ccco1 (centres undefined),?,16µM*,9%,?
CC(=O)c1c(C)n(-c2ccccc2)c2ccc(OCC(O)CN3CCOCC3)cc12 (centres undefined),15%,13µM*,-10%,?

# High-throughput results deposited in PubChem by National Center for Advancing Translational Sciences (NCATS).
